# Data: PubChem BioAssay AID2751 (The Scripps Research Institute Molecular Screening Center, 2010)
# About 2,200 (0.69%) of roughly 320,000 compounds were called active. The entries come from a sample that favours actives as a whole. A number with no mark means an inactive call. Rule as the data show it: active = inhibition above about 43%; inactive = the rest.
# Biological target: Prolyl endopeptidase-like (Homo sapiens) (UniProt Q4J6C6)
# Test: PREPL enzyme inhibitors, primary screen, biochemical, fluorescence polarization (AID 2751);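 also: 0% = enzyme with DMSO and 100% = wells lacking enzyme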
# Details: recombinant PREPL, fluorescence polarization activity-based probe; at 5.96 µM; hits give high values
# Prolyl endopeptidase-like (Homo sapiens), sequence (Q4J6C6 whole entry, looked up): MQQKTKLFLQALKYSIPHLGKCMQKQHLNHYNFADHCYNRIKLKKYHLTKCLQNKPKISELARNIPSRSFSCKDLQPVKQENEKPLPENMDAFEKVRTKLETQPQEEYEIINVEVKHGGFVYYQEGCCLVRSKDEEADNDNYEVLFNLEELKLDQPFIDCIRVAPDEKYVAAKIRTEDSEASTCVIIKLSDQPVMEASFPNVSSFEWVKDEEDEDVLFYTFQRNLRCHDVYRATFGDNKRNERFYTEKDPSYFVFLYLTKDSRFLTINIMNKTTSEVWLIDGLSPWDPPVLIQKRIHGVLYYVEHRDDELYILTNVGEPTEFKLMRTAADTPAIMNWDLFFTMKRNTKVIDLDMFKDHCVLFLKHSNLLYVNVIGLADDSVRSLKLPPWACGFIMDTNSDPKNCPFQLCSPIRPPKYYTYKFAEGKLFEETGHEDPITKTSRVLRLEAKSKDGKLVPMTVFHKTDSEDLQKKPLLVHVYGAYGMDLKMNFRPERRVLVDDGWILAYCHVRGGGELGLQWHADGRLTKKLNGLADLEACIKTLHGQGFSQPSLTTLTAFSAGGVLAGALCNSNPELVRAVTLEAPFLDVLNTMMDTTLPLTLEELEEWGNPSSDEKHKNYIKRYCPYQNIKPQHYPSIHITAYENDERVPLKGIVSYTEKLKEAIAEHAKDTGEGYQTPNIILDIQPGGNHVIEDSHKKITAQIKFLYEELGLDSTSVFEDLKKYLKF
row,Compound,inhibition
1,COc1ccc(C2NCc3ccc4c(c3-n3cccc32)OCO4)cc1OC (stereo not given),-15.2%
2,O=C(N/N=C/c1c(O)n(C2CC2)c(=S)[nH]c1=O)c1ccccc1Cl,-3.24%
3,Cn1c(O)c(C=NCCCC(=O)O)c(=O)n(C)c1=O,-8.04%
4,CCOc1cccc(=NC2CCCCC2)c2c(C)[nH]c(C)c12,52.1% (active)
5,Cc1c(Oc2cc(NN3CCCCC3)c([N+](=O)[O-])cc2[N+](=O)[O-])cccc1[N+](=O)[O-],4.76%
6,N[C@@H](Cc1c[nH]c2ccccc12)c1nnc(SCc2c(F)cccc2Cl)o1,2.17%
7,Cc1nc2ccccn2c1P(=S)(N1CCCCC1)N1CCCCC1,-7.5%
8,O=C(O)C1CSC(c2cccnc2)N1 (stereo not given),3.28%
9,COc1ccc2[nH]c3c(c2c1)CCN[C@H]3C,48.8% (active)
10,CCN(CC)C(=O)c1ccc(NC(=O)c2cc(-n3cnnc3)ccc2Cl)cc1,15.1%
11,O=C(NCC(c1cccnc1)N1CCN(c2ccccc2)CC1)Oc1ccccc1 (stereo not given),46.3% (active)
12,COc1ccccc1N1CCN(C(CNC(=O)Oc2ccccc2)c2cccnc2)CC1 (stereo not given),1.24%
13,CCOc1ccc(-c2cc(C)[n+](CCN(CC)CC)c(-c3ccc(OCC)cc3)c2)cc1,10.9%
14,COC(=O)N(c1ccc(OC)cc1)P1(=S)OCCC(C)O1 (stereo not given),8.63%
15,COC(=O)C(c1ccccc1)N1CCCCCC1 (stereo not given),1.34%
